Assay results: PubChem BioAssay (Tox21)
Results filed as inconclusive are left out. Calls of active or inactive are those of the source. Unless noted, calls come from the whole dose curve; as a rule, active = well fitted curve in the direction sought with a large enough effect in the repeat runs; inconclusive = weak or mixed curves; inactive = no such curve, though single readings can be large; an effect the other way counts as inactive or inconclusive.

What was measured:
[1] = qHTS assay to identify small molecule antagonists of the sonic hedgehog signaling (Shh) pathway (AID 1259369; calls by dose curve; note: nearly all actives have a fitted effect of over 45% in size); conditions: NIH/3T3 Gli1-Luc reporter, Shh antagonist, luminescence 24 h; series mostly up to 92.4 µM
Method in brief: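 Stable Gli1-Luc reporter NIH/3T3 clone; quantitative HTS in stimulated mode with conditioned medium. Luminescence measured after 24hr compound treatment at 37 C.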

[2] = qHTS assay to identify small molecule agonists of the estrogen receptor beta (ER-beta) signaling pathway - cell viability counter screen (AID 1259380); conditions: ER-beta-bla HEK293T viability, CellTiter-Glo luminescence, 16 h; series mostly up to 92.4 µM; note: nearly all actives have a fitted effect of over 30% in size
Method in brief: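 Steps: plate ER-beta-UAS-bla HEK293T cells, rest 6 hr; add compounds in DMSO; incubate 16 hr at 37C, 5% CO2; add FRET substrate 2 hr; add CellTiter-Glo, wait 30 min at room temperature; read luminescence.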

[3] = qHTS assay to identify small molecule antagonists of the estrogen receptor beta (ER-beta) signaling pathway - cell viability counter screen (AID 1259382); conditions: ER-beta-UAS-bla HEK293T viability, CellTiter-Glo luminescence, 16 h; series mostly up to 92.4 µM;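 note: HEK293T cells carrying ER-beta-UAS-bla reporter stimulated with estradiol; nearly all actives have a fitted effect of over 55% in size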
Method in brief: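 Viability is scored by CellTiter-Glo luminescence (30 min, room temperature) in ER-beta-UAS-bla HEK293T wells already read for reporter fluorescence. Compound exposure lasts 16 hr at 37C alongside 1nM 17-beta-estradiol in charcoal-stripped serum medium.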

[4] = target: Thyrotropin receptor (Homo sapiens) (UniProt P16473); test: qHTS assay to identify small molecule antagonists of the thyroid stimulating hormone receptor (TSHR) signaling pathway (AID 1259385; calls by dose curve; note: nearly all actives have a fitted effect of over 20% in size); conditions: TSHR-HEK293 cAMP HTRF, TSH-stimulated antagonist mode; series mostly up to 92.4 µM
Sequence of Thyrotropin receptor (Homo sapiens) (P16473 whole entry, looked up): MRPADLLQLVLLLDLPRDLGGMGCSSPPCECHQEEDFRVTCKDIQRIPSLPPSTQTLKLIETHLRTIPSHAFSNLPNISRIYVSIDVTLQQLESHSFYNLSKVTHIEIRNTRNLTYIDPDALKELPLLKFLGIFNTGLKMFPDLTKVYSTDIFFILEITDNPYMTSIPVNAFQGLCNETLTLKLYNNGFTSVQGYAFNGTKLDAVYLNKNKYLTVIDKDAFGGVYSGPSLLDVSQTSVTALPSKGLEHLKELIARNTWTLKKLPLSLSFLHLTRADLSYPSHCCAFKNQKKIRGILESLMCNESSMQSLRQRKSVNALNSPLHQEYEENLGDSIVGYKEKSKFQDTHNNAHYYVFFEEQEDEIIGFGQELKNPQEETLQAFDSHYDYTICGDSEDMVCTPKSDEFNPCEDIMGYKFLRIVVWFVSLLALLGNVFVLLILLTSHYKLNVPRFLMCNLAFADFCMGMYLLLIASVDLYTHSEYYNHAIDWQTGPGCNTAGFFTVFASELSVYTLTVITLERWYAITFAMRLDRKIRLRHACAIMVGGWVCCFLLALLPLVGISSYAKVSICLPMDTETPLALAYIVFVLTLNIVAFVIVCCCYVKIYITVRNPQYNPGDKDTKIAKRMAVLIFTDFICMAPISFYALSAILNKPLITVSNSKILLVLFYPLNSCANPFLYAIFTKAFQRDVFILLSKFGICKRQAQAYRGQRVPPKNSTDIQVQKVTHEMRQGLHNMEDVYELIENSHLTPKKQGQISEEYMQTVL
Method in brief: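 TSHR-HEK293 cells (800/well) plated 18 h, then compounds with Ro20-1724 and TSH at 1.5 ng/mL final, 30 min at room temperature. cAMP quantified by HTRF (cAMP-d2/anti-cAMP-cryptate, 1 h); 15 concentrations in triplicate.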

[5] = qHTS assay to identify small molecule agonists of the androgen receptor (AR) signaling pathway in the presence of an antagonist - cell viability counter screen (AID 1259379); conditions: MDA-kb2 viability, CellTiter-Fluor, 16 h; series mostly up to 92.4 µM;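 note: MDA-kb2 human breast cancer cells carrying an MMTV luciferase reporter; nearly all actives have a fitted effect of over 25% in size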
Method in brief: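 Nilutamide-containing (3.0uM final) MDA-kb2 cultures, 3,000 cells/well, were treated with compounds across 15 concentrations. After 16 hr at 37C with no CO2, cell viability was determined by CellTiter-Fluor fluorescence in the luciferase assay wells.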

[6] = qHTS assay to identify small molecule agonists or antagonists of the thyroid stimulating hormone receptor (TSHR) signaling pathway - wild type cell line counter screen (AID 1259384; calls by dose curve); conditions: HEK293 wild type, cAMP HTRF counter-screen; series mostly up to 92.4 µM
Method in brief: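 Wild-type Hek293 cells, 800/well, 18 h at 37C, then compound with Ro20-1724 for 30 min RT. cAMP by HTRF (cAMP-d2/anti-cAMP cryptate), 1 h RT, fluorescence read. 15 concentrations, triplicates.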

[7] = target: Estrogen receptor (Homo sapiens) (UniProt P03372); test: qHTS assay to identify small molecule agonists of the estrogen receptor alpha (ER-alpha) signaling pathway in the presence of an antagonist (AID 1259383; calls by dose curve; note: top concentration of the series differs between compounds; nearly all actives have a fitted effect of over 15% in size); conditions: VM7Luc4E2 cells, ERE-luciferase, +ICI-182,780, 22 h; series mostly up to 92.4 µM
Sequence of Estrogen receptor (Homo sapiens) (P03372 whole entry, looked up): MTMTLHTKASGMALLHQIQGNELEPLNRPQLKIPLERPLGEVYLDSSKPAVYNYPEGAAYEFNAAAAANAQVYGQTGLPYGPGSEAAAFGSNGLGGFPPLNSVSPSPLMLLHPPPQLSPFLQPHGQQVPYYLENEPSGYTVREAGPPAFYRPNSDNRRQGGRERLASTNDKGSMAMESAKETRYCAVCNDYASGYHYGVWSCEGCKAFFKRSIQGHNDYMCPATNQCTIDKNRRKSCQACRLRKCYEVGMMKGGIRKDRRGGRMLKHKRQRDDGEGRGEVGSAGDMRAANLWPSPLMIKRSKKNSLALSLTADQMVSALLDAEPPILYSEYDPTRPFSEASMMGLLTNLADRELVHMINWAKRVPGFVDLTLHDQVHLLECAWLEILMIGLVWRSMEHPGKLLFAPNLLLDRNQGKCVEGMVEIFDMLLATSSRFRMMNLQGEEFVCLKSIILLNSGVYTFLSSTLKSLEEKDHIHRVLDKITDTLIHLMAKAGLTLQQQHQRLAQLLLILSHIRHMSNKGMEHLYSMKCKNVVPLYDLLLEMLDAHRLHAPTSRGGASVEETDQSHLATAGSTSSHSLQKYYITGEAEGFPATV
Method in brief: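 Readout was ERE-driven luciferase luminescence in VM7Luc4E2 cells, which express full-length ER-alpha endogenously. Compounds were tested at 15 concentrations for 22hr alongside 10.0nM ICI-182,780 (final concentration).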

Measured: Potency

CC1(C)OC(=O)NC1=O
inactive: [1] | [2] | [3] | [4]

C=C[C@H]1CN2CC[C@H]1C[C@@H]2[C@@H](O)c1ccnc2ccc(OC)cc12
inactive: [2] | [3]

CCCCCCCCCCC(CO)CCCCCCCC (stereo unspecified)
not listed: [7]
inactive: all other assays above

Nc1cc(Cl)c(N)c(Cl)c1
inactive: [5] | [2] | [3] | [7]
